The assay concerns the target PDL1, Q9NZQ7.

A number with no mark means an inactive call. How the calls were made is not given here.

This is an account of results in publication PMC13494018.

Chain of PDL1, Q9NZQ7 (Q9NZQ7 whole entry): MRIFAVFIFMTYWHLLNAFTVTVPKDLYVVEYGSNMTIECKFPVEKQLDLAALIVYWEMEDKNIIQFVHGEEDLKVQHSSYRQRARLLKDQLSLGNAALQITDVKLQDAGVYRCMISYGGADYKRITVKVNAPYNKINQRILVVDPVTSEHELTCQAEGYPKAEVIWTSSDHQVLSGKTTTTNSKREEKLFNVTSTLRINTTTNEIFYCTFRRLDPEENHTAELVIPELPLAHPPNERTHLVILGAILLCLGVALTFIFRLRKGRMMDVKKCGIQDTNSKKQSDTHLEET

B1: d8r1_design_ppi_1408_dldesign_0_cycle1_af2pred (protein)
chain: EESVKASILAAIERGARLLAAENPAAGVAALTVARVLTTTGGLGSAIAGAAAFAAIAAAATGARGAAIGGSVVSFTVKLVEMYK
Regarding B1, the “binding in a display sort” value is “not found”.

B2: d8r1_design_ppi_118_dldesign_0_cycle0_af2pred (protein)
chain: GLVSLLRAAKNTLESAIEAEDAEKAAKYLAGAAQLLEGAAKLDPRVEPAAKLAKEAAAAAKADIEKGKAKAKEALKAVEELLKEAEEE
For the molecule B2, the “binding in a display sort” value is “not found”.

B3: d8r1_design_ppi_1423_dldesign_0_cycle0_af2pred (protein)
chain: STAEKIAKYNKFAEEAKAAAKRVAEEGEEAAKEAIETLKKLAKESDAETAETLNKLAEIAEEGGGSAALAAMQAAAVHFANKAAKLAA
For the molecule B3, the “binding in a display sort” value is “not found”.

B4: d8r1_design_ppi_78_dldesign_0_cycle1_af2pred (protein)
chain: SMKKEEAKKVAEEARKAAKEAEELAKKIGDAKLAQQAKNIAAGADKAAEFGSLNMVKAFLREAKKLKEEAKKKLA
Turning to B4, the “binding in a display sort” value is “not found”.

B5: d8r1_design_ppi_321_dldesign_0_cycle1_af2pred (protein)
chain: GSNFEKAYYAGEAYSYAYAAVKEAKALVKALGDAAKPLLDEAEALLKKIEEVLKNGNLEEAKKMLEEAKALLEKVKAA
For B5, the “binding in a display sort” value was “binds (active)”.

B6: d8r1_design_ppi_419_dldesign_0_cycle0_af2pred (protein)
chain: SELEEEARKAEEEFRAALAELEAAAAELEKLDPAAGATARRAAEGARGLLELAKKFSVKSQLNVAKSMLRGAERQLAAARARVAALK
Turning to B6, the “binding in a display sort” value was “not found”.

B7: d8r1_design_ppi_456_dldesign_0_cycle1_af2pred (protein)
chain: SAQAAAAEKLRALADAIAAASPAYQPAANALRAAAVVAEKSGNGASALALLDAAIAAAAKVPGGAEWAAAIRAAAAEVRAAFA
As to B7, the “binding in a display sort” value was “not found”.

B8: d8r1_design_ppi_1135_dldesign_0_cycle1_af2pred (protein)
chain: DPREQFAAAVKEAAAALPDIADQVLALGEQALAAEGQAAADAMKAFVTLVTAAAAKASPEAAKAAGIAAANAMKAVSKIEE
With B8, the “binding in a display sort” value was “not found”.

B9: d8r1_design_ppi_645_dldesign_0_cycle0_af2pred (protein)
chain: KLEEAKEKLEKGKELLKKAKEDPENAIEYAKEALKEFSEASRLAAEAAKDEEYKEEAEELLKEANKLASEATQLLAKKASEEEK
Turning to B9, the “binding in a display sort” value is “not found”.

B10: d8r1_design_ppi_679_dldesign_0_cycle1_af2pred (protein)
chain: ATAEARRAVVEEAIARITAALADRPQWAAKAAAVLERGARLGREAEAARAVAAMLEVLGYTEAAAVAAEAAERIAAL
Regarding B10, the “binding in a display sort” value is “not found”.

B11: d8r1_design_ppi_536_dldesign_0_cycle0_af2pred (protein)
chain: SKDEEIAKLLLKTAEAARKDAKKALELAKELKKLGNKNQGGAIVTLLQAAVENKGAAGKSALAGAVKLAEAKAEDLLAK
B11: the “binding in a display sort” value is “not found”.

B12: d8r1_design_ppi_1080_dldesign_0_cycle0_af2pred (protein)
chain: SMESVLKSAESLAEAARRLAAERAAEPELVLRAAENALAGGTKLGEARGPEVAKKVRERMEATLAEIRARLA
B12: the “binding in a display sort” value was “not found”.

B13: d8r1_design_ppi_139_dldesign_0_cycle0_af2pred (protein)
chain: EELLEKLKEKAEKVKKLAEEGAEAEELEKARKELGAALSALTRAIAEASPELAAKGREAAAEAAKAAIKAGEKAEELKKA
In the case of B13, the “binding in a display sort” value is “not found”.

B14: d8r1_design_ppi_219_dldesign_0_cycle1_af2pred (protein)
chain: DARLERVAKVTAEAYAKVAAVAAGEKLPLARRAAALLAAGGFSPEAAAEYFAEAKAIAAEIGPEAAAIIEEAGKAV
For B14, the “binding in a display sort” value was “not found”.

B15: d8r1_design_ppi_290_dldesign_0_cycle1_af2pred (protein)
chain: SKAEAEKLKAQIEAAKAAGVAGDAATAAAAIAAITALADQAAALDPEYAAEVVNAANKAMLAVGDAREAKAAA
With B15, the “binding in a display sort” value was “not found”.

B16: d8r1_design_ppi_790_dldesign_0_cycle1_af2pred (protein)
chain: KAEEAKALAEKAIAAAPDVDAAAEEIAAAVKLGTGEALVAAARAAAAAIRALGDPAAQARLLELAREHGSRTYAAVAAGLAIARAEAA
B16: the “binding in a display sort” value is “not found”.

B17: d8r1_design_ppi_1323_dldesign_0_cycle1_af2pred (protein)
chain: MKASIKHLIEQAKKYAKEAKETGSDALARAAASAAAAAAVLAKEAGDKELAKEAEKVAKEIAEVAPPSIAKYAKEAAKLAAE
In the case of B17, the “binding in a display sort” value was “not found”.

B18: d8r1_design_ppi_305_dldesign_0_cycle1_af2pred (protein)
chain: AEEALKLLAEAAAAASPEVAALANQALALLKQAENPEAMKQAIALLNAAYLAADPAIQPLIRRALQLAMQVLAKADR
In the case of B18, the “binding in a display sort” value was “not found”.

B19: d8r1_design_ppi_87_dldesign_0_cycle0_af2pred (protein)
chain: MEEEFDERMRKAAEYLAKMDAALAAIKAAGDRAEAEKLLAELRKAGEEMAKELGEAGKAIKEALEAQAQAALAA
For B19, the “binding in a display sort” value is “not found”.
